# Among all 69,000 compounds or so, about 8,600 (12%) showed an effect of 50% or more. For the sample, strong results were picked, then their nearest neighbours and some compounds at random.
# Tested on: Plasmodium berghei
# Test: Screen against P. berghei liver stage (PbLuc), transformed with Luciferase, at 10uM
# Type: functional, HepG2
# Details: tested at 10 uM
row,SMILES,INHIBITION
1,CCn1nc(C)c2ncnc(N(C)Cc3ccco3)c21,52.4%
2,N#Cc1c(Cl)nsc1NCC1(c2ccccc2)CCC1,84%
3,CCOC(=O)N1CCC(OC)c2ccccc2N(C)C(=O)C1 (stereo unspecified),46.4%
4,OC1(CNCc2noc(Cc3ccccc3)n2)CCCNC1 (stereo unspecified),26%
5,O=C1NCCN1C1CCN(CCOc2ccccc2Cl)CC1,22.6%
6,Cc1nnc(SCC(=O)c2cc3c(cc2Cl)NC(=O)C3)s1,48.7%
7,COC(=O)CCn1ccc(=O)c2ccccc21,20.9%
8,CCC(Nc1cccc(OC)c1)C(=O)NCc1ccc2c(c1)OCO2 (stereo unspecified),36.4%
9,CN(C)C(=O)N1C[C@@H]2COC[C@]2(CNS(C)(=O)=O)C1,14.2%
10,CN1CCC2(CC1)CN(CC1CC1)CC21CCNC1=O (stereo unspecified),22.3%
11,Cc1csc2c(N3CCC(Cn4cc(C(C)(C)O)nn4)CC3)ncnc12,79.3%
12,CCCS(=O)(=O)CCN1CCN(c2cc(F)ccc2F)CC1,25.2%
13,Cc1nnsc1CN1C[C@H]2CC[C@@H](C1)N(Cc1ccccc1)C2,60%
14,O=C1NC2(CCCCC2)c2nnnn2-c2ccc(Br)cc21,42.4%
15,c1ccc2oc(C3CCN(Cc4ncon4)CC3)nc2c1,15.2%
16,CC1CCC(n2cc3nc(N)[nH]cc-3c2=O)CC1 (stereo unspecified),-8.9%
17,CN(Cc1nccn1CC(F)(F)F)C(=O)c1ccc2c(c1)OCO2,6.33%
18,CCCc1cncnc1N1CCC2(CCC(=O)N(CCCO)C2)CC1,-43.8%
19,CCN(CC)C(=O)N1CCOCC1c1c(C)nn(C)c1C (stereo unspecified),10.7%
20,O=S(=O)(NCC1COc2ccccc2C1)N1CCCCCC1 (stereo unspecified),-9.3%
21,Cc1noc(C)c1CN1CCn2nc(CCC(=O)N3CCCC3)cc2C1,19.3%
22,CNc1cncc(C2CCCN2S(=O)(=O)c2ccc(F)cc2)n1 (stereo unspecified),35.2%
23,CC(C)(C)CN1Cc2cc3c(cc2NCCC1=O)OCO3,52.5%
24,COc1ccc(-n2cccn2)c(CN2CCC3(CCCNC3)C2)c1 (stereo unspecified),13%

row,SMILES,INHIBITION
1,Cc1nc(-c2ccc(S(=O)(=O)N3CCSC3)cc2)co1,39.6%
2,CCn1cc(CN2CCCN(C(=O)CCc3cnn(C)c3)CC2)cn1,15.5%
3,COCCO[C@H]1CCN(c2ccc(C)nn2)[C@H]1Cc1cnn(C)c1,13.7%
4,Cc1cc(C)n(Cc2cc(C(=O)N3CCCC3c3nccs3)n[nH]2)n1 (stereo unspecified),10.7%
5,COc1ccc(COCC(O)CNC(=O)c2cc(C)cc(C)c2)cc1 (stereo unspecified),17.7%
6,COc1ccc(N2CCCC3(C2)CN(c2nncs2)CCO3)cc1 (stereo unspecified),65.6%
7,Clc1ccc(CNc2ccc(Cl)cn2)cc1,-151%
8,CCn1ncnc1C1CC(=O)NCc2nc(N)sc21 (stereo unspecified),19.7%
9,O=S(=O)(NCC1CCN(c2cnccn2)CC1)c1ccc(F)c(Cl)c1,-54.5%
10,CN1CCN(C2CCN(CCOc3cccc(Cl)c3)CC2)C1=O,51.1%
11,CC(Cn1cccn1)NC(=O)CCc1nc(C(C)(C)C)no1 (stereo unspecified),10.6%
12,Cc1cc(CCC(=O)N2CCCC2)nc(C2CCCN2)n1 (stereo unspecified),24.8%
13,COCCNc1nnc(-c2cnc(C)cn2)s1,-54.1%
14,Cc1cc(C)n(CC2CCCN2C(=O)c2c[nH]c(=O)c(Cl)c2)n1 (stereo unspecified),21%
15,Cc1nn(C)c(C)c1C1CCCN1C(=O)CCCNc1ncccn1 (stereo unspecified),-16%
16,OC1(Cn2ccc3ncccc32)CCN(Cc2ccccn2)CC1,50.6%
17,COc1cc(N2C[C@@H]3COC[C@@H](Cc4nc(C)no4)[C@@H]3C2)ncn1,65.7%
18,O=C(COC[C@H]1CC[C@H]2[C@H](CCN2c2ncccn2)O1)N1CCCC1,1.81%
19,CC(CC(=O)NCCS(N)(=O)=O)C1CCCCC1 (stereo unspecified),16%
20,Cc1c(-c2cc(C(F)F)nc3sc(C(N)=O)c(N)c23)cnn1C,-17.2%
21,O=C1CC(N(C(=O)c2ccc(F)c(F)c2)C2CC2)C(=O)N1 (stereo unspecified),15.3%
22,CCc1nnc(CN2CCN(CC(O)c3ccccc3)CC2)o1 (stereo unspecified),-12.2%
23,CN(C)CCOCC1CN(Cc2ccc(F)cc2)Cc2nnn(C)c21 (stereo unspecified),33.2%
24,CS(=O)(=O)NCc1cnc2n1CCN(Cc1ccsc1)CC2,30.1%

row,SMILES,INHIBITION
1,Cn1ccnc1C(=O)N1CCOC(Cc2ccc(Cl)cc2)C1 (stereo unspecified),47.2%
2,Cc1nccn1-c1ccc(NC(=O)C2CCCN2Cc2c[nH]cn2)cc1 (stereo unspecified),36.2%
3,NC(=O)c1ccccc1Oc1cnc(C2CCCN2)cn1 (stereo unspecified),-38.3%
4,O[C@H]1CN(c2nc(-c3ccccc3)no2)C[C@@H]1N1CCOCC1,-22.7%
5,CC(C)c1nccn1C(C)C(=O)N1CCN(c2ccccc2Cl)CC1 (stereo unspecified),64.6%
6,CCc1ccc(CN2C[C@@H](c3nc(C)no3)C[C@H]3OCC[C@H]32)o1,-2.72%
7,CN1CC[C@]2(CN(CC3CC3)C[C@H]2c2ccccc2)C1=O,52.4%
8,Cc1[nH]nc(CCC(=O)NCC2CCCN(C3CCCC3)C2)c1C (stereo unspecified),41.6%
9,C[C@@H](CO)NC(=O)c1ccc2nc(NS(C)(=O)=O)sc2c1,54.2%
10,Cc1ccc(CN2CCC3(CC2)C(=O)N(CCO)CCN3C)o1,18.6%
11,CCOC(=O)c1cnn(C2CCN(C(=O)CC3C=CCC3)CC2)c1N (stereo unspecified),29.8%
12,Cc1ccccc1CC(C)NCc1c(C)nn(C)c1N1CCOCC1 (stereo unspecified),13.5%
13,CCn1nccc1CN(C)C(=O)Cn1cc2c(n1)c(C)nn2CC,35%
14,COc1c(C2CCCN2CC(=O)Nc2cc(C)on2)c(C)nn1C (stereo unspecified),-102%
15,Cn1cc([C@@H]2CN(S(C)(=O)=O)C[C@H]2N)c2ccncc21,-10.795%
16,COC[C@@H]1CCC[C@]12CN(Cc1ccco1)CCO2,8.67%
17,CCS(=O)(=O)N1CC(=O)N(CCOc2ccccc2)CC(O)C1 (stereo unspecified),-10.3%
18,CCCNC(=O)c1cc2c([nH]c1=O)CC(c1cccs1)CC2=O (stereo unspecified),41.8%
19,COCC(=O)NCc1cc(=O)n2c(n1)CN(Cc1ccsc1)CCC2,41.5%
20,CCOCc1cccc(NCc2c[nH]nc2-c2cccnc2)c1,49.1%
21,CC(C)CC(=O)N1CC[C@@H]2CN(Cc3cccnc3)S(=O)(=O)[C@@H]2CC1,42.1%
22,Cc1oncc1C(=O)N1CC2CC1(C(=O)N1CCCC1)C2,-15.9%
23,COc1ccc(F)c(CN(CCCn2ccnc2)Cc2ccc(C)s2)c1,86.9%

# — ChEMBL document CHEMBL4513216, “Probing the Open Global Health Chemical Diversity Library for Multistage-Active Starting Points for Next-Generation Antimalarials” (ACS Infect Dis, 2020)
